Screening data deposited in PubChem BioAssay by National Center for Advancing Translational Sciences (NCATS).
This is a sample that favours compounds with a hit; in the whole collection about 8% have one here.
SARS PLpro yeast: blocks SARS-CoV papain-like protease in a yeast assay; S. cerevisiae expressing SARS-CoV PLpro, growth rescue; Potency, µM (titrated, usually from 32.9 µM), for the others: at the highest dose activity, positive = growth rescue, hits mostly activators; 330,000 tested, 0.19% active; calls by dose curve; further: potency means the concentration at half of the fitted maximal effect; 0% is about no effect; nearly all actives have a fitted effect of over 55% in size
FMDV inh: blocks foot and mouth disease virus | AID 1159524 | FMDV antiviral cell-based qHTS | 410,000 tested, 1.2% active | Potency, µM (doses to about 57.9 µM), for inactives: at the highest dose activity change, negative = inhibition, actives largely listed as inhibitors; calls by dose curve; tested in HEK293T cells; further: read-out not given here; potency means the concentration at half of the fitted maximal effect; on the % scale 0 is the no-effect control and ±100 the full control effect; nearly all actives have a fitted effect of over 45% in size
HCMV inh: human cytomegalovirus inhibition. activity change, negative = inhibition, % at 57.5 µM. 410,000 tested, 4.5% active. HFF cells, HCMV-luciferase reporter, 72 h; hits give low values; in the data active means activity change below about -60%; inconclusive means no clear call, values can overlap the other calls; inactive means above about -39%; further: on the % scale 0 is the no-effect control and ±100 the full control effect
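Screen run at 2 compound doses on HFFs infected with reporter HCMV, MOI 1 PFU/cell. Luciferase activity from cell lysates at 72 h post infection gave inhibition relative to buffer-only and Salinomycin wells.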
HCV inh: blocks hepatitis C virus. Huh7.5.1 HCVcc-Cre infection, luciferase reporter, 44 h. Potency, µM (doses to about 41.8 µM), for inactives: at the top dose activity change, negative = inhibition, usual class: inhibitors. 340,000 tested, 3.4% active. AID 651820; active means well fitted inhibition curve with a large enough effect; inconclusive means small, poorly fitted or top-dose-only effect, or another doubt; inactive means no such curve, though single readings can be large or run the other way; further: potency means the concentration at half of the fitted maximal effect; on the % scale 0 is the no-effect control and ±100 the full control effect
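Infectious HCV cell culture screen: compound-treated cells (1,000/well, pre-plated 4 h) are infected with HCVcc-Cre at roughly 0.5 moi and grown 44 h. Infection is quantified by luciferase signal after 15 min substrate incubation at room temperature.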
Lassa entry inh: blocks Lassa virus binding to or entry into cells; Lassa virus pseudotype entry inhibition, cell reporter; 300,000 tested, 1.2% active; Potency, µM (top dose mostly 37.9 µM), without a hit: at the highest dose activity change, negative = inhibition, actives largely listed as inhibitors; calls by dose curve; tested in HEK293 cells; further: potency means the concentration at half of the fitted maximal effect; on the % scale 0 is the no-effect control and ±100 the full control effect; nearly all actives have a fitted effect of over 50% in size
MARV entry inh: blocks Marburg virus binding to or entry into cells | Marburg virus pseudotyped entry inhibition, cell reporter | Potency, µM (highest dose often 37.8 µM), for the others: at the top dose activity change, negative = inhibition, most hits filed as inhibitors | 300,000 tested, 1.8% active; calls by dose curve; tested in HEK293 cells; further: potency means the concentration at half of the fitted maximal effect; on the % scale 0 is the no-effect control and ±100 the full control effect
Active calls of the source: *; ? = inconclusive; . = not tested or not shown; ! = repeats disagree; [ ] = remark or other dose.

SMILES	SARS PLpro yeast	FMDV inh	HCMV inh	HCV inh	Lassa entry inh	MARV entry inh
CCc1ccc(-n2c(=O)c3c4c(sc3n(CC(=O)c3ccc(F)cc3)c2=O)CCC4)cc1	.	-21%	-88*	.	19%[46.1 µM]	-2%[46.1 µM]
Cc1nc(N)sc1-c1csc(Nc2ccc(Cl)cn2)n1	21%	15%	-18	8.9µM*	-9%	?
O=C(N/N=C/c1cc([N+](=O)[O-])ccc1O)c1ccc2c(c1)OCCO2	?	6%	25	?	?	?
Cc1ccnc(NC(=O)CCCc2ccccc2)c1	-5%	30%	34	9%	16%	?
O=C1C2CCCCN2C(=O)N1CCCCN1CCN(c2ccc([N+](=O)[O-])cc2)CC1 (stereo not given)	3%	20µM*	-22	?	-14%	?
CCc1ccc(CNC(=O)C(C)n2ccc3cc(S(=O)(=O)N4CCCCCC4)ccc32)cc1 (stereo not given)	.	29%	14	.	-17%[46.1 µM]	.
COc1ccc(C2C(Oc3ccccc3)C(=O)N2c2cc(C)ccc2C)cc1OC (stereo not given)	4%	14%	-9	2%	?	?
COCCN1Cc2cccc(C(=O)Nc3ccc(-c4nc5ccccc5[nH]4)cc3)c2C1=O	21%	2%	-19	-1%	1%	?
O=C(CSc1nnnn1C1CC2CCC1C2)Nc1ccnc2ccccc12 (stereo not given)	-22%	40µM*	-76*	-15%	?	?
CCCOc1ccc(C2C(=O)N(C3CCCCCC3)CC(=O)N2CCC2=CCCCC2)cc1OC (stereo not given)	.	0%	-2	.	-13%[46.1 µM]	.
Nc1cc(C(=O)O)ccc1N1CCCCCC1	2%	.	28	5.6µM*	-12%	-9%
O=C1NC[C@H](CCCCN2C[C@H](Cc3ccccc3)N(Cc3ccccc3)C(=O)C2=O)N(CCc2ccccc2)C1=O	.	8%	-18	.	.	.
CCC(C)(C)NC(=O)CSc1nc(Cc2ccccc2)nc2ccccc12	-6%	-23%	-72*	-26%	-2%[46.1 µM]	?
O=C(N/N=C/c1ccco1)c1cc(-c2ccc3ccccc3c2)n[nH]1	-17%	-5%	?	-11%	?	13µM*
CCOC(=O)c1c(NC(=O)COC(=O)CC(NC(C)=O)c2ccccc2)sc(C(=O)NC)c1C (stereo not given)	-5%	5%	29	10µM*	10%	-8%
Cc1ccc(NS(=O)(=O)c2ccccc2)c2c1CC(C)(C)O2	-25%	12%	-16	10µM*	?	?
O=C(Nc1ccc(Cl)cc1)Nc1ccccc1C(=O)O	0%	-77%	11	10%	?	?
O=c1c2ccccc2nnn1CSc1nnc(-c2cccs2)n1Cc1ccccc1	-2%	?	?	?	?	0.82µM*
COc1cccc(NC(=O)CSC2=C(C#N)C(c3ccco3)C3=C(CCCC3=O)N2)c1 (stereo not given)	-3%	14%	46	?	13µM*	-7%
CN(C)[C@H]1CCN([C@@H]2C[S+](=O)([O-])N[C@@H]2COCc2ccccc2)C1	.	.	.	.	4%[46.1 µM]	.
COC(=O)Nc1ccc(S(=O)(=O)N2CCCc3cccc(O)c32)cc1	1%	-28%	-24	11µM*	.	.
CC(C)(C)C(=O)NNC(=O)c1cc2sccc2s1	-2%	13%	-19	14%	25%[46.1 µM]	2%[46.1 µM]
Cc1ccc(OCCNC(=O)CCNS(=O)(=O)c2ccc(C)cc2)cc1	-3%	18%	-17	2%	?	-10%
O=C(Nc1ccc(Cl)c(Cl)c1)Nc1ccccc1C(=O)O	0%	-70%	-79*	-9%	3.5µM*	?
CC(C)c1ccc(S(=O)(=O)N2CCC(n3c(C(F)(F)F)nc4cccnc43)CC2)cc1	.	-11%	1	.	-6%[46.1 µM]	.
CNC(=S)NNc1nc(-c2ccccc2)c2cc(Cl)ccc2n1	.	-10%	-72*	-7%	-26%[46.1 µM]	?
